High-throughput results: PubChem, several laboratories
NOD2 RIPK2 PPI: blocks binding of human NOD2 to RIPK2; inhibition, % at 4.98 µM; CHO BLA complementation NOD2-RIPK2, CCF4 ratio; 0.38% of 360,000 active; AID 624267; O43353; in the data active means inhibition above about 21%;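 further: 0% = vehicle only and 100% = reference blocker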
TLR4 MyD88 comp: TLR4-MyD88 interaction inhibition in cells | O00206+Q99836 | HeLa CL3-4 TLR4/MyD88 BLA complementation, FRET ratio | inhibition, % at 8.4 µM | 0.18% of 200,000 active; in the data active means inhibition above about 25%;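 further: 0% = vehicle and 100% = reference inhibitor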
TLR9-MyD88 block: TLR9-MyD88 interaction inhibition; 0.21% of 340,000 active; inhibition, % at 4.98 µM; CHO BLA complementation TLR9-MyD88, CCF4 FRET ratio; Q9NR96+Q99836;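 active means inhibition above the mean over all tested compounds plus 3 SD, cut at about 21% in these data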;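 further: 0% = DMSO only wells and 100% = clavulanate BLA inhibitor control wells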
Target sequence (Q99836 whole entry, looked up): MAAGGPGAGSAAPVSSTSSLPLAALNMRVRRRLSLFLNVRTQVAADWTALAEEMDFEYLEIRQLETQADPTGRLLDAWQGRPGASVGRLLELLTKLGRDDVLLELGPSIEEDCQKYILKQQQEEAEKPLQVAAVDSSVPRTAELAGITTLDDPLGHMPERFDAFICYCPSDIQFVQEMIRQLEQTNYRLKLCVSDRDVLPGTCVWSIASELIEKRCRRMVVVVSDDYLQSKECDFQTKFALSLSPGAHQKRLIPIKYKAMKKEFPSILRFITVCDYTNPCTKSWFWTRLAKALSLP
Target sequence (Q9NR96 whole entry, looked up): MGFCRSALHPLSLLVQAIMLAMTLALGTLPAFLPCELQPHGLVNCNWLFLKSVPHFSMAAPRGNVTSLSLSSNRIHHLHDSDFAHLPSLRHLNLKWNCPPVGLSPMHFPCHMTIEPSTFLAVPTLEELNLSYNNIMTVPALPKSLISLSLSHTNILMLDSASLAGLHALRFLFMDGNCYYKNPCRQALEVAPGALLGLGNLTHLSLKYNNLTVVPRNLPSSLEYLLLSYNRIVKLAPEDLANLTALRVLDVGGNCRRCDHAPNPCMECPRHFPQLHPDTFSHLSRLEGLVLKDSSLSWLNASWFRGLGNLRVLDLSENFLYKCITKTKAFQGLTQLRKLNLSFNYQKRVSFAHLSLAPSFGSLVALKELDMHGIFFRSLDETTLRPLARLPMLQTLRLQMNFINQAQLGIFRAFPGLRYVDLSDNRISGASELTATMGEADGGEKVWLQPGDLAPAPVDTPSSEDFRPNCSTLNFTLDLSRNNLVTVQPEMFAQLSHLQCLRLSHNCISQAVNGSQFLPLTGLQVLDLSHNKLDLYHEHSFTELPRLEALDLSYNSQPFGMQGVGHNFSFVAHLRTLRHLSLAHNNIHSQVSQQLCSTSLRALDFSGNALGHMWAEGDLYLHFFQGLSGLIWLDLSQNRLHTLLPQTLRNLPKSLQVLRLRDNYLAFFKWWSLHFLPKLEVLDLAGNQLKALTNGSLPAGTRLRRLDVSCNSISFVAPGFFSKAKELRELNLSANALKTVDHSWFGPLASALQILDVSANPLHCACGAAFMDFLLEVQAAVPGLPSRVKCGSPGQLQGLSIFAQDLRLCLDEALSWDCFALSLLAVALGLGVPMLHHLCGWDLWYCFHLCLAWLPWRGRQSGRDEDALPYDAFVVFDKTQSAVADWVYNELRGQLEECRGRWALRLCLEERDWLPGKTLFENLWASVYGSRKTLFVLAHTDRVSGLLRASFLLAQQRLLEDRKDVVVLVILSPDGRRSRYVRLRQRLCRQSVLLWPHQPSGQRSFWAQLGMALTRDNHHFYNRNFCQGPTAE
ABCB6 inh 2: blocks the human ABCB6 transporter | K562-ABCB6 porphyrin accumulation, flow cytometry, 1 h; stronger effect = lower value | fluorescence ratio to DMSO, % at 10 µM | Q9NP58 | 0.19% of 360,000 active;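 active means fluorescence ratio to DMSO below 75%, the collection mean minus 3 SD; inconclusive means too few cells collected in the well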;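 further: signal is porphyrin accumulated inside mitochondria; 100% equals median channel fluorescence of DMSO control wells; lower ratio means ABCB6 inhibition with less porphyrin fluorescence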
Myeloid diff 2: promotes myeloid progenitor differentiation. ER-HoxA9 myeloid progenitors, lysozyme-GFP differentiation, flow cytometry. calls only at 10 µM. 1% of 360,000 active. AID 624256;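 active means normalized GFP-positive differentiation at or above the plate's own cutoff, the solvent-only control mean plus 3 SD; inconclusive means no clear call, values can overlap the other calls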;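 further: cells exposed to compound for four days before flow analysis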
* hit, by the source's call; ! = not confirmed by another sample. Rows were chosen to be rich in hits. Some 1.7% of all compounds tested hit in one or more screens of this group.

O=C(c1ccc(CSc2nc3ccncc3[nH]2)cc1)N1CCN(c2cccc(Cl)c2)CC1 was read as NOD2 RIPK2 PPI 1, TLR4 MyD88 comp 1, TLR9-MyD88 block -7, ABCB6 inh 2 93 and Myeloid diff 2 active.
For CCOc1ccc(-c2cc(C(=O)Nc3cccc(C(F)(F)F)c3)[nH]n2)c(C)c1 the results were NOD2 RIPK2 PPI -3, ABCB6 inh 2 98 and Myeloid diff 2 inactive.
Screening C#CCN(C[C@@H]1[C@@H](OC(=O)NCc2ccccc2F)[C@@H](OC(=O)NCc2ccccc2F)Cn2c(=O)n(CCCCCC)c(=O)n21)S(=O)(=O)c1ccc(C)cc1 returned NOD2 RIPK2 PPI -2, TLR9-MyD88 block 1, ABCB6 inh 2 100 and Myeloid diff 2 inactive.
`COC(=O)c1ccc(C(=O)N=c2sccn2C)cc1` gave NOD2 RIPK2 PPI -3, TLR9-MyD88 block 3, ABCB6 inh 2 98 and Myeloid diff 2 inactive.
`Cc1nc(N)ncc1CCC1OCCO1` gave NOD2 RIPK2 PPI 5, TLR9-MyD88 block -9, ABCB6 inh 2 103 and Myeloid diff 2 inactive.
Screening COc1ccc(-c2c(C)nn3c(N4CCOCC4)cc(C)nc23)cc1OC returned NOD2 RIPK2 PPI 0, TLR9-MyD88 block -42, ABCB6 inh 2 106 and Myeloid diff 2 active.
COc1c2ccc(C(=O)NCCCCc3ccccc3)cc2nn1C was read as NOD2 RIPK2 PPI -5, TLR4 MyD88 comp 8, TLR9-MyD88 block 0, ABCB6 inh 2 91 and Myeloid diff 2 active.
For O=C(NCc1ccc2c(c1)OCO2)c1nn(-c2ccccc2)c(=O)c2ccccc12 the results were NOD2 RIPK2 PPI 2, TLR4 MyD88 comp 2, TLR9-MyD88 block 6, ABCB6 inh 2 65* and Myeloid diff 2 inactive.
CCOC(=O)CCC(=O)O[C@H]1[C@H](O[C@@H]2[C@@H](C)[C@H](O[C@H]3C[C@@](C)(OC)[C@@H](O)[C@H](C)O3)[C@@H](C)C(=O)O[C@H](CC)[C@@](C)(O)[C@H](O)[C@@H](C)C(=O)[C@H](C)C[C@@]2(C)O)O[C@H](C)C[C@@H]1N(C)C was read as NOD2 RIPK2 PPI -7, TLR4 MyD88 comp -16, TLR9-MyD88 block -7, ABCB6 inh 2 676 and Myeloid diff 2 active.
`COc1ncc(-c2ccc(N3C(c4ccsc4)=Cc4ccc(F)cc4C3CC(=O)c3ccco3)cc2)cn1` (centres undefined) gave NOD2 RIPK2 PPI 0, ABCB6 inh 2 97 and Myeloid diff 2 inactive.
Cc1cccc(N2CCN(C(=O)C3CCN(S(=O)(=O)c4cccc5nsnc45)CC3)CC2C)c1 (centres undefined) was read as NOD2 RIPK2 PPI -1, TLR4 MyD88 comp 5, TLR9-MyD88 block -3, ABCB6 inh 2 111 and Myeloid diff 2 inactive.
CCN(CC(=O)NC(C)(C)C)C(=O)c1cccc(S(=O)(=O)N2CC3(C)CC2CC(C)(C)C3)c1 (centres undefined) was read as NOD2 RIPK2 PPI -2, TLR9-MyD88 block 2, ABCB6 inh 2 102 and Myeloid diff 2 inactive.
O=c1[nH]c2ccccc2nc1/C=C/c1ccc(F)cc1 was read as NOD2 RIPK2 PPI -4, TLR4 MyD88 comp -1, TLR9-MyD88 block 2, ABCB6 inh 2 180 and Myeloid diff 2 active.
CC(=NCc1cccc(Cl)c1)c1nc(-c2ccco2)oc1O was read as NOD2 RIPK2 PPI -6, TLR4 MyD88 comp -7, TLR9-MyD88 block 6, ABCB6 inh 2 96 and Myeloid diff 2 active.
COc1cc(C(=O)NNC(=O)c2ccccc2OCc2c(C)noc2C)cc(OC)c1OC was read as NOD2 RIPK2 PPI -17, TLR9-MyD88 block -2, ABCB6 inh 2 96 and Myeloid diff 2 inactive.
Screening CC(C)(C)C(=O)Nc1ccc(N2CCN(C(=O)c3cccs3)CC2)cc1 returned NOD2 RIPK2 PPI -14, TLR9-MyD88 block -4, ABCB6 inh 2 128 and Myeloid diff 2 active.
For Cc1ccc(C)c(C(=O)COC(=O)C(C)N2C(=O)C3C4CCC(C4)C3C2=O)c1 (centres undefined) the results were NOD2 RIPK2 PPI -8, TLR9-MyD88 block 11, ABCB6 inh 2 88 and Myeloid diff 2 inactive.
For CS(=O)(=O)c1nc(S(=O)(=O)c2ccc(Cl)cc2)c(N2CCN(CCO)CC2)s1 the results were NOD2 RIPK2 PPI 0, TLR9-MyD88 block -7, ABCB6 inh 2 101 and Myeloid diff 2 active.
For COc1cc(/C=C/c2nc3ccccc3s2)cc(OC)c1O the results were NOD2 RIPK2 PPI 9, TLR4 MyD88 comp 11, TLR9-MyD88 block 15, ABCB6 inh 2 107 and Myeloid diff 2 active.
Screening COc1ccc(C(=O)Nc2nc3ccc(S(C)(=O)=O)cc3s2)cc1OC returned NOD2 RIPK2 PPI -2, TLR4 MyD88 comp -1, TLR9-MyD88 block -10, ABCB6 inh 2 100 and Myeloid diff 2 inactive.
Screening CCNC(=O)/C(C#N)=C/c1c(N2CCCCCC2)nc2ccccn2c1=O returned NOD2 RIPK2 PPI -11, TLR9-MyD88 block -12, ABCB6 inh 2 95 and Myeloid diff 2 inactive.
For Cc1nc(SCC(=O)NC(=O)NCc2ccccc2)nc(C)c1C the results were NOD2 RIPK2 PPI 3, TLR4 MyD88 comp 5, TLR9-MyD88 block -9, ABCB6 inh 2 102 and Myeloid diff 2 inactive.
For CCN1C(=O)c2ccccc2S(=O)(=O)c2ccc(C(=O)NCCOC)cc21 the results were NOD2 RIPK2 PPI 6, TLR9-MyD88 block 7, ABCB6 inh 2 111 and Myeloid diff 2 inactive.
For COc1ccc(C(=O)/C=C2/c3ccccc3CC(C)(C)N2C)cc1OC the results were NOD2 RIPK2 PPI -11, TLR4 MyD88 comp 9, TLR9-MyD88 block 10, ABCB6 inh 2 96 and Myeloid diff 2 inactive.
Screening COC(=O)Nc1ccc(S(=O)(=O)N2CCCC(C(=O)NC3CCCCC3)C2)cc1 (centres undefined) returned NOD2 RIPK2 PPI -3, TLR4 MyD88 comp -9, TLR9-MyD88 block -8, ABCB6 inh 2 107 and Myeloid diff 2 inactive.
For O=S(=O)(Nc1ccc(Br)cc1)c1cccc2nonc12 the results were NOD2 RIPK2 PPI -5, TLR9-MyD88 block -6, ABCB6 inh 2 97 and Myeloid diff 2 inactive.
Screening COc1cc(/C=C2/SC(=S)N(Cc3ccccc3)C2=O)cc(Cl)c1O returned NOD2 RIPK2 PPI 4, TLR9-MyD88 block 4, ABCB6 inh 2 inactive and Myeloid diff 2 active.
For N#Cc1c(C(F)(F)F)cc(-c2ccco2)nc1SCc1ccccn1 the results were NOD2 RIPK2 PPI 10, TLR4 MyD88 comp -6, TLR9-MyD88 block 16, ABCB6 inh 2 151 and Myeloid diff 2 active.
For COc1cc(NS(=O)(=O)c2ccc(N/C=C(\C#N)c3nc4cc(Cl)ccc4o3)cc2)nc(OC)n1 the results were NOD2 RIPK2 PPI -1, TLR4 MyD88 comp -3, TLR9-MyD88 block -5 and ABCB6 inh 2 55*.
Screening CCCCNC(=O)CO/N=C(\C)c1cc2ccccc2o1 returned NOD2 RIPK2 PPI -10, TLR4 MyD88 comp 20, TLR9-MyD88 block -1, ABCB6 inh 2 100 and Myeloid diff 2 active.
`NC(=O)C1=C[C@@H](c2csc3ccccc23)C[C@@H](OCCCCO)O1` gave NOD2 RIPK2 PPI -6, TLR4 MyD88 comp -5, TLR9-MyD88 block -5, ABCB6 inh 2 100 and Myeloid diff 2 active.
Screening CC1CCN(CC(=O)Nc2cccc(Cl)c2)CC1 returned NOD2 RIPK2 PPI -14, TLR4 MyD88 comp -13, TLR9-MyD88 block 6, ABCB6 inh 2 91 and Myeloid diff 2 inactive.
Cc1cccc(-n2ncc3c2CCCC3NC(=O)c2ccc[n+]([O-])c2)c1C (centres undefined) was read as NOD2 RIPK2 PPI -4, TLR9-MyD88 block -2, ABCB6 inh 2 97 and Myeloid diff 2 inactive.
